The panel holds about 83,000 compounds, 20% with a hit somewhere; the sample as a whole holds those more often.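 Single-concentration screen, 48 h exposure, 96-well plates. Endpoint: percent growth. Below 10 = active.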 A number with no mark means an inactive call. Active and inactive are the calls of the source.
What was measured:
Test in all cases: NCI-60 one-dose screen, 48 h (100 = growth as untreated, 0 = no growth, -100 = all killed)
Settings in all cases: 10 µM unless noted
NCI-H23 lung = system: NCI-H23 lung
NCI-H226 lung = system: NCI-H226 lung
NCI-H322M lung = system: NCI-H322M lung
HOP-62 NSCLC = system: HOP-62 NSCLC
NCI-H460 lung = system: NCI-H460 lung
HOP-92 NSCLC = system: HOP-92 NSCLC
NCI-H522 lung = system: NCI-H522 lung
A549/ATCC NSCLC = system: A549/ATCC NSCLC
786-0 renal = system: 786-0 renal
COLO 205 colon = system: COLO 205 colon
DU-145 prostate = system: DU-145 prostate
K-562 leukemia = system: K-562 leukemia
MALME-3M melanoma = system: MALME-3M melanoma
MDA-MB-231 breast = system: MDA-MB-231 breast
RXF 393 renal = system: RXF 393 renal
SF-268 CNS = system: SF-268 CNS
SF-295 CNS = system: SF-295 CNS
SF-539 CNS = system: SF-539 CNS
UACC-257 melanoma = system: UACC-257 melanoma
M14 melanoma = system: M14 melanoma

Structure (SMILES) | growth (NCI-H23 lung) | growth (NCI-H226 lung) | growth (NCI-H322M lung) | growth (HOP-62 NSCLC) | growth (NCI-H460 lung) | growth (HOP-92 NSCLC) | growth (NCI-H522 lung) | growth (A549/ATCC NSCLC) | growth (786-0 renal) | growth (COLO 205 colon) | growth (DU-145 prostate) | growth (K-562 leukemia) | growth (MALME-3M melanoma) | growth (MDA-MB-231 breast) | growth (RXF 393 renal) | growth (SF-268 CNS) | growth (SF-295 CNS) | growth (SF-539 CNS) | growth (UACC-257 melanoma) | growth (M14 melanoma)
COc1c(C(=O)/C=C/c2ccc(C)o2)c(O)cc2occc12 | 79.5% | 75.3% | 97.2% | 59.2% | 70.1% | 68% | 41.8% | 58.8% | 99.1% | 104% | 87.1% | 22.5% | 76.7% | 89% | 62% | 80.1% | 82.4% | 80.6% | 86.1% | 55.5%
Cc1nc2c(-c3cnc(N)nc3)nc(N3CCOCC3)nc2n1C(C)C | 16.5% | -1.05% (active) | -5.38% (active) | -12.7% (active) | 12.2% | -17.2% (active) | 4.22% (active) | -1.09% (active) | -8.16% (active) | -2.93% (active) | 13.4% | 12.6% | -19.2% (active) | 23.9% | -29.6% (active) | 9.06% (active) | -36.1% (active) | -42.2% (active) | -23% (active) | 4.2% (active)
COc1c(B(O)O)cccc1-c1nc2ccc3[nH]ncc3c2c2c1CCCC2 | 15.5% | -10.6% (active) | 16% | 7.22% (active) | 8.49% (active) | 32.8% | 15.1% | 8.01% (active) | 25.9% | 4.2% (active) | 11.1% | 38.5% | 82.6% | 25.2% | -15.8% (active) | 23.2% | 34.8% | 0.769% (active) | 34% | 58.1%
COc1cccc(OCC(O)CN2CCN(c3ccccc3)CC2)c1 (stereo not given) | 106% | 106% | 129% | 103% | 114% | 129% | 80.3% | 114% | 104% | 138% | 116% | 92.4% | 145% | 108% | 163% | 106% | 113% | 100% | 134% | 104%
COc1cccc2nc(Nc3cccc(NC(=O)c4cc(N5CCOCC5)cc(C(F)(F)F)c4)c3)ccc12 | 78.4% | 47.8% | 68.6% | 78.6% | 49.2% | 47.9% | 81.3% | 37.3% | 65.8% | 62.5% | 59.9% | 45% | 91.3% | 93.3% | 51.4% | 59.9% | 58.4% | 82% | 57.1% | 52.5%
CNC(=O)c1cc(Oc2ccc(NC(=O)c3nc(S(C)(=O)=O)n(C)c3-c3ccc(F)cc3)cc2)ccn1 | 79.1% | 87.4% | 62.5% | 91.3% | 59.4% | 77.3% | 84.5% | 82.5% | 75.4% | 59.4% | 56.9% | 61% | 77.5% | 83% | 58.4% | 70.4% | 70.2% | 85.6% | 96.4% | 50.4%
O=C(Nc1ccc(Oc2ccc(Nc3nc4ccccc4s3)cc2)cc1)Nc1ccc(Cl)c(C(F)(F)F)c1 | -20.2% (active) | 4.93% (active) | 25.7% | 17% | 1.39% (active) | -25% (active) | -36.8% (active) | 9.75% (active) | 1.24% (active) | -84% (active) | 9.51% (active) | 6.86% (active) | 2.78% (active) | -65.5% (active) | 8.85% (active) | 18.5% | 5.6% (active) | 9.29% (active) | -11.6% (active) | -4.56% (active)
Oc1c(C(c2ccc(F)cc2)N2CCCCC2)ccc2cncnc12 (stereo not given) | 16.1% | -0.0481% (active) | 19.4% | 11.6% | 4.38% (active) | -14.4% (active) | 4.34% (active) | 5.08% (active) | 23.1% | -30.1% (active) | 23.3% | 10.4% | 3.63% (active) | 14.4% | 31.1% | 20.9% | -1.59% (active) | 13.9% | 0.316% (active) | 15.7%
NC(=O)c1noc(C(=O)c2ccccc2)c1N | 101% | 89.8% | 104% | 114% | 102% | 107% | 80.4% | 89.1% | 97.9% | 111% | 104% | 89.5% | 101% | 109% | 96.2% | 98.4% | 98.9% | 107% | 102% | 110%
Clc1cn2cc(-c3ccc(Cl)c(Cl)c3Cl)nc2s1 | 92.7% | 90.1% | 91.9% | 86.7% | 109% | 85.8% | 91.4% | 103% | 99.9% | 106% | 117% | 92.6% | 101% | 98.5% | 99.8% | 103% | -71.5% (active) | 105% | 112% | 95.3%
O=C(CCc1nc2sc3c(c2c(=O)[nH]1)CCC3)NCc1cn(-c2ccccc2)nc1-c1ccccc1 | 66.2% | 92.2% | 92.8% | 80.8% | 1.28% (active) | 95.9% | 78.9% | 16.5% | 98.4% | 75.7% | 48.7% | 84.6% | 47.7% | 11.4% | 48.8% | 65.3% | 46.2% | 83.3% | 98.5% | 74.5%
Cc1cc(C)c(C#N)c(SCC(=O)c2sc3c(C#N)c(C)cc(C)[n+]3c2[O-])n1 | 39.4% | 46.3% | 29% | 17% | 6.25% (active) | 51.8% | -31.1% (active) | 19.9% | 30.6% | 5.03% (active) | -6.34% (active) | 5.26% (active) | 17.5% | 15.2% | -21.5% (active) | 22.9% | -52.3% (active) | -11.3% (active) | 51.9% | 12.2%
O=c1[nH]cnc2nc[nH]c12 | 113% | 98.9% | 94.9% | 106% | 103% | 104% | 99.2% | 105% | 114% | 112% | 170% | 49.3% | 110% | 99% | 107% | 147% | 93.8% | 97.3% | 117% | 109%
CCN1CCN(Cc2ccc(NC(=O)c3nc4ccc5[nH]ncc5c4c4c3CCCC4)cc2C(F)(F)F)CC1 | 74.6% | 60.3% | 2.39% (active) | -29.8% (active) | -73.4% (active) | 44.9% | -76.9% (active) | 6.07% (active) | -88.6% (active) | -76.7% (active) | -57.8% (active) | -44.5% (active) | -79.3% (active) | -72.1% (active) | -87.4% (active) | 27.4% | -54.2% (active) | -93.7% (active) | -63.9% (active) | -75.4% (active)
CC(C)c1[nH]ncc1-c1nc2ccc3[nH]ncc3c2c2c1CCCC2 | 32.7% | 35.5% | 39.7% | 30.5% | 16.1% | 58.5% | 41% | 13.9% | 23.2% | 7.79% (active) | 33.9% | 42% | 52.6% | 35.6% | -8.2% (active) | 36.7% | 43.1% | 23% | 44% | 37.1%
Fc1ccc2c(CN3CCO[C@H](COc4cccc(Cl)c4)C3)c[nH]c2c1 | 75.5% | 64.9% | 74.6% | 22% | 30.2% | 45.2% | 36.3% | 44.4% | 27.2% | 69.1% | 42.6% | 32.1% | 81.9% | 66.8% | 82.9% | 81.1% | 41.1% | 56.7% | 53.6% | 54.4%

Source: PubChem BioAssay (NCI)
